Reference: paper PMC5540273 (PLoS ONE, 2017)

Each molecule was assayed on ROCK1. Conditions: concentration: 1 μM, replicates: in singlicate; n = 1.
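Further: KINOMEscan kinase panel screen.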

Structure (SMILES) | %Inh
O=C(Nc1n[nH]c2nc(-c3ccco3)c(Br)cc12)C1CCN(Cc2ccccc2)C1.O=C(O)[C@H](O)[C@@H](O)C(=O)O (centres unmarked) [SB-742034] | 0%
Cn1cnc2c(N)ncnc21 [SKF-97623] | 38%
COc1ccc(Nc2nccc(-c3ccc(NC(=O)c4cc5cc(F)ccc5[nH]4)cc3)n2)cc1 [GSK1229496] | 18%
CNC(=O)c1ccc(C)c(-n2c(C)cc(OCc3ccc(F)cc3F)c(Br)c2=O)c1 | 0%
Nc1nccc(-c2c(-c3ccc(F)cc3)ncn2C2CCN(Cc3ccccc3)CC2)n1 [SB-219980] | 34%
Cc1ccc(NC(=O)Nc2ccccc2)cc1-c1ccc(C(=O)Nc2ccncc2)cc1 [GSK1398471] | 0%
Fc1ccc(-c2nc[nH]c2-c2ccncc2)cc1 [SB-217360] | 0%
CC(C)c1cc(-c2ccc3c(N)n[nH]c3c2)nc(N)n1 [GSK2250882] | 28%
Fc1ccc(-c2nc3n(c2-c2ccncc2)CCS3)cc1 [GI98581] | 11%
CCc1ccc(-c2ccc3c(c2)-c2n[nH]cc2S(=O)(=O)N3C)cc1 | 0%
COc1ccc(CSc2nnc(-c3ccc4c(c3)CCO4)o2)cc1 | 0%
CSc1ccc(-c2nc3n(c2-c2ccncc2)CCC3)cc1 [SKF-105561] | 23%
COc1cccc(NC(=O)Nc2ccc(C)c(-c3ccc(C(=O)Nc4ccncc4)cc3)c2)c1 [GSK1398474] | 0%
O=c1cc(N2CCOCC2)nc2n(Cc3cccc(Cl)c3Cl)c3ccccc3n12 [GSK2299009] | 10%
